Consider six compounds from PubChem BioAssay.

One may read the viability as a read-out of living cells in per cent, often relative to untreated cells. A word on the AC50: it is the concentration at which the activity in the assay is half-maximal. As usually defined, the IC50 is the point on the concentration scale where inhibition reaches its midpoint.

“And” between values parts separate entries of the source, which are not always exact repeats. Equal entries are not always repeated. Records with an inconclusive call do not appear. The source made the active and inactive calls.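 Rule for the calls, unless noted: active = normalized viability below 100% at a tested concentration; inactive = the rest.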

A short description of assay [1]: growth inhibition of DIPG glioma cells, dose response, cell-based, SU-DIPG-XVII, MIPE5.0, CellTiter-Glo, qHTS (AID 1347060; cut-off not given, nearly all actives have AC50 up to about 26 µM;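 for AC50: cells exposed to compound for 48 hours before viability readout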). The following applies: SU-DIPG-XVII viability, CellTiter-Glo ATP luminescence. Background: In ATP-based viability assays light output follows the ATP content of the culture.
The nature of assay [2]: growth inhibition of DIPG glioma cells, dose response, cell-based, SU-DIPG-XIII, MIPE4.0, CellTiter-Glo, qHTS (AID 1347061; cut-off not given, nearly all actives have AC50 up to about 37 µM;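 note: cells exposed to compound for 48 hours before readout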). The following applies: SU-DIPG-XIII viability, CellTiter-Glo ATP luminescence.
Assay [3] can be described thus: growth inhibition of DIPG glioma cells, dose response, cell-based, SU-DIPG-XIII, MIPE5.0, CellTiter-Glo, qHTS (AID 1347064; cut-off not given, nearly all actives have AC50 up to about 23 µM;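 for AC50: cells exposed to compound for 48 hours before the viability read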). The following applies: SU-DIPG-XIII viability, CellTiter-Glo ATP luminescence.
A short description of assay [4]: viability loss in pontine glioma line – cell-based, SU-DIPG-XXV, MIPE5.0, CellTiter-Glo, qHTS, dose response (AID 1347065; cut-off not given, nearly all actives have AC50 up to about 26 µM;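 note: cells exposed to compound for 48 hours before ATP readout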). The following applies: CellTiter-Glo ATP luminescence.
A short description of assay [5]: SU-DIPG-VI glioma cell viability, MIPE4.0 library, CellTiter-Glo luminescence, qHTS (AID 1347066; cut-off not given, nearly all actives have AC50 up to about 30 µM;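 note: cells exposed to compound for 48 hours before readout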). The following applies: CellTiter-Glo ATP luminescence.
Assay [6] can be described thus: JHH-DIPG-1 glioma cell viability, MIPE5.0 library, CellTiter-Glo luminescence, qHTS (AID 1347067; cut-off not given, nearly all actives have AC50 up to about 26 µM;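 note: cells exposed to compound for 48 hours before readout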). The following applies: JHH-DIPG-1 glioma viability, CellTiter-Glo ATP luminescence.
A short description of assay [7]: SU-DIPG-XXV glioma cell viability, MIPE5.0 library, qHTS (AID 1347068; cut-off not given, nearly all actives have IC50 up to about 30 µM;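 for IC50: cells exposed to compound for 48 hours before viability readout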).
Assay [8] in a line: sensitizers of A549 cells to miR-34 induction, primary screen, imaging, A549 dox-inducible miR-34, nuclei and caspase counts (AID 1347080;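 active = compounds whose cell count with miR-34 switched on is under 0.7 times the count with it off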). The following applies: A549 miR-34 inducible, Hoechst nuclei count, 48 h.
The nature of assay [9]: survival rescue of mitochondrial mutant cells in low glucose, primary screen, MELAS cybrids, Rieske KO mouse fibroblasts, CellTiter-Glo (AID 1508586;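 active = mean z-score across replicates of 1.96 or higher in either the MELAS or the Rieske mutant cell line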;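 note: z relative to plate mean and SD of compound and empty wells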).
The nature of assay [10]: ovarian cancer cell viability with rucaparib, profiling panel, oncology-focused library, rucaparib conditional (AID 1508598). The following applies: patient-derived ovarian cancer cells, CellTiter-Glo viability, 144 h, stronger effect = lower value.
The nature of assay [11]: growth inhibition of DIPG glioma cells, dose response, cell-based, SU-DIPG-IV, MIPE4.0, CellTiter-Glo, qHTS (AID 1347063; cut-off not given, nearly all actives have AC50 up to about 30 µM;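 note: compound exposure lasted 48 hours before the viability readout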). The following applies: SU-DIPG-IV viability, CellTiter-Glo ATP luminescence.
Assay [12] is described as follows: modifiers of HSF1 nuclear foci, imaging, Selleck Cancer Library (AID 1347162; in the data active = plate-normalised HSF1 focus index below about 0.46). The following applies: human cells, at 10 µM; SSMD: measured here: HSF1 foci SSMD mean; cell count: measured here: cell number; plate-normalised HSF1 focus index: stronger effect = lower value.
Setting [13] is: stronger effect = lower value, cell number ratio, induced over uninduced.
Setting [14] is: measured here: relative caspase fold change +Dox/-Dox.
Where [15] appears, read: measured here: total cells with miR-34 induction, stronger effect = lower value.
Where [16] appears, read: measured here: total cells without miR-34 induction.
Where [17] appears, read: MELAS cybrid survival, CellTiter-Glo 48 h, stronger effect = higher value.
Setting [18] is: Rieske KO mouse fibroblast survival, CellTiter-Glo 72 h.

Take `O=S(=O)(O)CCSSCCS(=O)(=O)O`: the result in [1], in [2], in assay [3], in assay [4], in assay [5] and in assay [6] was inactive. Also, the outcome in assay [7] was inactive. The fold change is 0.942 (inactive) and 0.926 (inactive) in [8] (setting [13]); 0.692 and 0.976 in [8] (setting [14]). The cell count was 8910 and 7810 in assay [8] (setting [15]); 9460 and 8440 in assay [8] (setting [16]). The figures for the z-score in assay [9] (setting [17]) and in assay [9] (setting [18]) were -0.449 (inactive) and 0.587, respectively. Further, the viability was 98.2% (active) in assay [10] (at 0.000305 µM, OCI-C5x cells, with rucaparib 10 µM, 100% = cells with rucaparib alone); 108% (inactive) in [10] (at 0.000305 µM, OCI-C5x cells, without rucaparib); 105% (inactive) in [10] (at 0.000305 µM, OCI-P5x cells, with rucaparib 20 µM, 100% = cells with rucaparib alone); 108% (inactive) in assay [10] (at 0.000305 µM, OCI-P5x cells, without rucaparib); 106% (inactive) in assay [10] (at 0.00122 µM, OCI-C5x cells, with rucaparib 10 µM, 100% = cells with rucaparib alone); 106% (inactive) in assay [10] (at 0.00122 µM, OCI-C5x cells, without rucaparib). For the same compound, the viability was 105% (inactive) in assay [10] (at 0.00122 µM, OCI-P5x cells, with rucaparib 20 µM, 100% = cells with rucaparib alone); 103% (inactive) in assay [10] (at 0.00122 µM, OCI-P5x cells, without rucaparib); 102% (inactive) in [10] (at 0.00488 µM, OCI-C5x cells, with rucaparib 10 µM, 100% = cells with rucaparib alone); 103% (inactive) in assay [10] (at 0.00488 µM, OCI-C5x cells, without rucaparib); 101% (inactive) in assay [10] (at 0.00488 µM, OCI-P5x cells, with rucaparib 20 µM, 100% = cells with rucaparib alone); 100% (inactive) in assay [10] (at 0.00488 µM, OCI-P5x cells, without rucaparib). Also, the viability in assay [10] (at 0.0195 µM, OCI-C5x cells, with rucaparib 10 µM, 100% = cells with rucaparib alone) was 100% (inactive); in [10] (at 0.0195 µM, OCI-C5x cells, without rucaparib) it was 107% (inactive); in assay [10] (at 0.0195 µM, OCI-P5x cells, with rucaparib 20 µM, 100% = cells with rucaparib alone) it was 105% (inactive); in [10] (at 0.0195 µM, OCI-P5x cells, without rucaparib), 104% (inactive); in [10] (at 0.0781 µM, OCI-C5x cells, with rucaparib 10 µM, 100% = cells with rucaparib alone), 100% (inactive); in [10] (at 0.0781 µM, OCI-C5x cells, without rucaparib) it was 104% (inactive). Also, the viability was 98.4% (active) in assay [10] (at 0.0781 µM, OCI-P5x cells, with rucaparib 20 µM, 100% = cells with rucaparib alone); 98.9% (active) in assay [10] (at 0.0781 µM, OCI-P5x cells, without rucaparib); 100% (inactive) in [10] (at 0.313 µM, OCI-C5x cells, with rucaparib 10 µM, 100% = cells with rucaparib alone); 105% (inactive) in assay [10] (at 0.313 µM, OCI-C5x cells, without rucaparib); 101% (inactive) in [10] (at 0.313 µM, OCI-P5x cells, with rucaparib 20 µM, 100% = cells with rucaparib alone); 97.9% (active) in assay [10] (at 0.313 µM, OCI-P5x cells, without rucaparib). Also, the viability was 127% (inactive) in assay [10] (at 1.25 µM, OCI-C5x cells, with rucaparib 10 µM, 100% = cells with rucaparib alone); 101% (inactive) in assay [10] (at 1.25 µM, OCI-C5x cells, without rucaparib); 94.1% (active) in assay [10] (at 1.25 µM, OCI-P5x cells, with rucaparib 20 µM, 100% = cells with rucaparib alone); 89.9% (active) in [10] (at 1.25 µM, OCI-P5x cells, without rucaparib); 116% (inactive) in assay [10] (at 5 µM, OCI-C5x cells, with rucaparib 10 µM, 100% = cells with rucaparib alone); 101% (inactive) in [10] (at 5 µM, OCI-C5x cells, without rucaparib). The viability was 90.1% (active) in assay [10] (at 5 µM, OCI-P5x cells, with rucaparib 20 µM, 100% = cells with rucaparib alone) and 88.4% (active) in [10] (at 5 µM, OCI-P5x cells, without rucaparib).

As for `C[C@]12CC[C@@H]3c4ccc(O)cc4CC[C@H]3[C@@H]1[C@@H](O)[C@@H](O)[C@@H]2O`, the compound was called inactive in assay [1], in [2], in assay [11], in assay [5], in assay [6] and in [7].

Regarding `NC1=N[C@@]2(c3cc(NC(=O)c4ccc(F)cn4)ccc3F)COC[C@H]2CS1`, the outcome in [1], in assay [2], in [4], in assay [5], in assay [6] and in [7] was inactive.

For `COc1cc(Nc2ncc(F)c(Nc3ccc4c(n3)N(COP(=O)(O)O)C(=O)C(C)(C)O4)n2)cc(OC)c1OC`, the AC50 in [1] is 1.05 µM (active); in [2], 1.87 µM (active); in [11], 3.32 µM (active); in [3], 3.72 µM (active); in [4], 3.72 µM (active). Besides, the IC50 in [7] is 4.68 µM (active). Besides, the fold change was 0.857 (inactive) in [8] (setting [13]) and 0.912 in assay [8] (setting [14]). In addition, the figures for the cell count in [8] (setting [15]), in [8] (setting [16]) and in [12] were 1024, 1190 and 7320, respectively. Besides, in [12], the SSMD is -2.78. For the same compound, in [12], the plate-normalised HSF1 focus index was 0.825 (inactive). Besides, the results for the z-score in assay [9] (setting [17]) and in assay [9] (setting [18]) were -0.637 (inactive) and -0.181, respectively.

Turning to `O=C(Nc1ccc(Oc2ccnc3[nH]ccc23)c(F)c1)c1cccn(-c2ccc(F)cc2)c1=O`, the outcome in [1], in assay [2], in [3], in assay [4], in [5] and in assay [6] was inactive. In addition, in assay [7], the result was inactive.

Take `CC1=C(C(=O)Nc2cc3cn[nH]c3cc2F)C(c2ccc(C(F)(F)F)cc2)CC(=O)N1` (stereo unspecified): the outcome in [1], in assay [2], in assay [11], in assay [3], in assay [6] and in assay [7] was inactive. Besides, the fold change is 1.03 (inactive) in [8] (setting [13]) and 0.78 in assay [8] (setting [14]). Besides, the cell count came out at 5210 in [8] (setting [15]) and 5040 in [8] (setting [16]). Besides, the z-score was -0.364 (inactive) in assay [9] (setting [17]) and 0.0194 in assay [9] (setting [18]).
